Results from the supplement of paper PMC9446081.
± gives the standard deviation of the averaged measurements.

Experiments:
Test in all cases: relative enzymatic activity vs untreated control (fraction); higher = less inhibition
Conditions in all cases: 100 µM; incubation time: 2 h at 37 C
[1] = tested on: DNA gyrase
Description: (§1)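 In vitro enzymatic inhibition assays (ProFoldin kits) for 12 purified essential E. coli enzymes or complexes, each treated with 218 active antibacterial compounds at 100 µM for 2 h at 37°C. Read-outs were fluorescence or absorbance (phosphate detection, dye binding), converted to activity via standard curves and expressed relative to untreated DMSO controls.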

[2] = biological target: DNA helicase (UniProt P0ACB1)
DNA helicase, sequence (P0ACB1 whole entry): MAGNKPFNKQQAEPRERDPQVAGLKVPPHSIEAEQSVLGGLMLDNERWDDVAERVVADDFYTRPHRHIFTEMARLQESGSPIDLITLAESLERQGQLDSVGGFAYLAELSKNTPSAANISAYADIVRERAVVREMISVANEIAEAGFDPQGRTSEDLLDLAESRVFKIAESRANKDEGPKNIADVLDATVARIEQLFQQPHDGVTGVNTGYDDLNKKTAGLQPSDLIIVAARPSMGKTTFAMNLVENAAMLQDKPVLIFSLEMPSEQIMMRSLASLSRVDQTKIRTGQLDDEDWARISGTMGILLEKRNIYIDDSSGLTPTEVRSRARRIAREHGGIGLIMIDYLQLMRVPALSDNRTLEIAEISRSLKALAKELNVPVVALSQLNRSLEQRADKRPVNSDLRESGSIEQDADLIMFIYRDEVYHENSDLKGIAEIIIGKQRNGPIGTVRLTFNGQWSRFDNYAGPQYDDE
Description: as §1

[3] = biological target: DNA ligase (UniProt B1XA82)
DNA ligase, sequence (B1XA82 whole entry): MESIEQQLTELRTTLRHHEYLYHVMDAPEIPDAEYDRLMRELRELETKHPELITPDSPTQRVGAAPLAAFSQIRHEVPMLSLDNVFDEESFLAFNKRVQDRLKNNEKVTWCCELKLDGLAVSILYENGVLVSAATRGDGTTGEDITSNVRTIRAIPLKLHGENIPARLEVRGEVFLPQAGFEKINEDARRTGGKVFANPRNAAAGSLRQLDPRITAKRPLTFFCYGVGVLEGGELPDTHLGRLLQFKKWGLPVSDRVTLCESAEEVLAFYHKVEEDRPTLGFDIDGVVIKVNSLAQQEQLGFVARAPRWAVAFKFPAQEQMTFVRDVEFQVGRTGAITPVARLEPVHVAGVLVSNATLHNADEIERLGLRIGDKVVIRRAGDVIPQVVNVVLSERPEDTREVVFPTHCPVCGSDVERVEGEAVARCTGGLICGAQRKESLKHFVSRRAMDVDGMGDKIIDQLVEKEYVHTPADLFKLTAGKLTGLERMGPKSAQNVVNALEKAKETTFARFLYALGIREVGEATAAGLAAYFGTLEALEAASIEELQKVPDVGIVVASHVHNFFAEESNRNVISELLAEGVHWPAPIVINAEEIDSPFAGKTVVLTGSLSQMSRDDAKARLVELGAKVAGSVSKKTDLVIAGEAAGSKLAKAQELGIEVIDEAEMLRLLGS
Description: as §1

[4] = biological target: DNA polymerase (UniProt P10443)
DNA polymerase, sequence (P10443 whole entry): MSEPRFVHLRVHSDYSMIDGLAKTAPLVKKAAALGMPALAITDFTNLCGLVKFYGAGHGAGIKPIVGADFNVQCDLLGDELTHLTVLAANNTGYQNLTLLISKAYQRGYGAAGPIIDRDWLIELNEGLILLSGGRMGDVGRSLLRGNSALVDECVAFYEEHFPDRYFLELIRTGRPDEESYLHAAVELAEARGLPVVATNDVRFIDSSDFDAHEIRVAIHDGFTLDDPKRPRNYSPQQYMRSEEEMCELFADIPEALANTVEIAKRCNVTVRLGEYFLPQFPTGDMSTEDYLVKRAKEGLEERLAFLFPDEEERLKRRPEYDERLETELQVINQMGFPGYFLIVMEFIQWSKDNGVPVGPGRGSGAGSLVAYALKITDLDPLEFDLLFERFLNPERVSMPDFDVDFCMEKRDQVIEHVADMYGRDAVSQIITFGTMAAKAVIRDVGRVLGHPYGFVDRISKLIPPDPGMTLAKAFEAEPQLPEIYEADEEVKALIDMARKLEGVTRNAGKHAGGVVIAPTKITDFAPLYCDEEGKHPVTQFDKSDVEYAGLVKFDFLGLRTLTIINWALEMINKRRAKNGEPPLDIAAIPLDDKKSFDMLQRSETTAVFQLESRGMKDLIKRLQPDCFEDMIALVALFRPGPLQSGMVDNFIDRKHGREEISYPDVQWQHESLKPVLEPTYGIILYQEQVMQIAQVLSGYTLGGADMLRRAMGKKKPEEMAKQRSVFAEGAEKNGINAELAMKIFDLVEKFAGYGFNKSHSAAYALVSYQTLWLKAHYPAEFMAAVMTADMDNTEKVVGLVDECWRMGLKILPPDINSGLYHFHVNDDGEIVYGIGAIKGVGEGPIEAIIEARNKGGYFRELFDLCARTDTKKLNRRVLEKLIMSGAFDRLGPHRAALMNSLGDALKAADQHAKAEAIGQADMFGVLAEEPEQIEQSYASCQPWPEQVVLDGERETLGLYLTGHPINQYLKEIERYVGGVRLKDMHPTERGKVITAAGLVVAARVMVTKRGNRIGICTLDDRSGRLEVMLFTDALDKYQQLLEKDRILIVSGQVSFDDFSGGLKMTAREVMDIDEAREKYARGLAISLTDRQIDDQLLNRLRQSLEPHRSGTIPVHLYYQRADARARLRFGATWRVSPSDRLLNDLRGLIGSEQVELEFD
Description: as §1

[5] = biological target: DNA primase (UniProt P0ABS7)
DNA primase, sequence (P0ABS7 whole entry): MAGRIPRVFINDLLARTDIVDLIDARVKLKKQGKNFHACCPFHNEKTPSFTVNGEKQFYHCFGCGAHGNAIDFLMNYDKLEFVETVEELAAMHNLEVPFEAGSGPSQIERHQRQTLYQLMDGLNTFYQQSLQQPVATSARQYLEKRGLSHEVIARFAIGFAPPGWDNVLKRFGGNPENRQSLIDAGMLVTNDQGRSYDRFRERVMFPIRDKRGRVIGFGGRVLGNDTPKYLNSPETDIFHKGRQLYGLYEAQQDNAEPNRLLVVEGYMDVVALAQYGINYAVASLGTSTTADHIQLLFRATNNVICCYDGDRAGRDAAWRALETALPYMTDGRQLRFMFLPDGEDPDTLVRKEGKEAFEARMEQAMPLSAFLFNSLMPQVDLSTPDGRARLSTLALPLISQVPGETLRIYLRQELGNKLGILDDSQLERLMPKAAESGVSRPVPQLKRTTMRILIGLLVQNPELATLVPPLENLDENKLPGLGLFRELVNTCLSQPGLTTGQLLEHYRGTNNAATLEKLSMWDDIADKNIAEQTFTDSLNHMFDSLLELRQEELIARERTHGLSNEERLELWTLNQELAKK
Description: as §1

[6] = biological target: GlmU (UniProt A7ZTU1)
GlmU, sequence (A7ZTU1 whole entry, looked up): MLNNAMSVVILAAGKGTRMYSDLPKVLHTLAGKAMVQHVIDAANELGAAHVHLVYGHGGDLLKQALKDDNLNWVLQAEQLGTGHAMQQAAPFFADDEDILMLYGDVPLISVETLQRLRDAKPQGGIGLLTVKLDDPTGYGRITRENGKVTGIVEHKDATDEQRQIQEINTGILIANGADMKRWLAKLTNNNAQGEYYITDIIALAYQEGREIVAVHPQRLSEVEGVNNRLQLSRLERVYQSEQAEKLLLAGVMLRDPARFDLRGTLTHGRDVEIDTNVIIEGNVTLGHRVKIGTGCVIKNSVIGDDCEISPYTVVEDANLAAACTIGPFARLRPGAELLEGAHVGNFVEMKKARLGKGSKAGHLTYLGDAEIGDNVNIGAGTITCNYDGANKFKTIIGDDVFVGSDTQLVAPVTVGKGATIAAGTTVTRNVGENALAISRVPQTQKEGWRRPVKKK
Description: as §1

[7] = biological target: Guanlyate kinase (UniProt Q0TBG1)
Guanlyate kinase, sequence (Q0TBG1 whole entry): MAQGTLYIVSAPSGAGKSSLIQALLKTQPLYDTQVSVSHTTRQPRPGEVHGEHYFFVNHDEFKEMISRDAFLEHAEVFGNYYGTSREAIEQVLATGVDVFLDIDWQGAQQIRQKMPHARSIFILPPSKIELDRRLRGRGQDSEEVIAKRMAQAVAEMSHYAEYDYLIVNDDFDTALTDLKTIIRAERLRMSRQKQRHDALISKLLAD
Description: as §1

[8] = biological target: MurA (UniProt Q3YX52)
MurA, sequence (Q3YX52 whole entry): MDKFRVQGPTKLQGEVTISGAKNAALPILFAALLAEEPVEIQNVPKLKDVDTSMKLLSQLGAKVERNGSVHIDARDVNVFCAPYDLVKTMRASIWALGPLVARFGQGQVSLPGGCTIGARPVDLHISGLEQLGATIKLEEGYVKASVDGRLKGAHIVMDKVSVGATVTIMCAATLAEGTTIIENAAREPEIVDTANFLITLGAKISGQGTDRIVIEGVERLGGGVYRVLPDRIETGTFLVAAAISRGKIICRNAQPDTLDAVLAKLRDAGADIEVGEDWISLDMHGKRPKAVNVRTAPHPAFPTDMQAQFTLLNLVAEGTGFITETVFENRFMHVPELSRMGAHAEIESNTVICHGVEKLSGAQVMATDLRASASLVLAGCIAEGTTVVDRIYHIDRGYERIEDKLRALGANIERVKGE
Description: as §1

[9] = biological target: T1, MurD (UniProt P14900)
T1 sequence (whole entry): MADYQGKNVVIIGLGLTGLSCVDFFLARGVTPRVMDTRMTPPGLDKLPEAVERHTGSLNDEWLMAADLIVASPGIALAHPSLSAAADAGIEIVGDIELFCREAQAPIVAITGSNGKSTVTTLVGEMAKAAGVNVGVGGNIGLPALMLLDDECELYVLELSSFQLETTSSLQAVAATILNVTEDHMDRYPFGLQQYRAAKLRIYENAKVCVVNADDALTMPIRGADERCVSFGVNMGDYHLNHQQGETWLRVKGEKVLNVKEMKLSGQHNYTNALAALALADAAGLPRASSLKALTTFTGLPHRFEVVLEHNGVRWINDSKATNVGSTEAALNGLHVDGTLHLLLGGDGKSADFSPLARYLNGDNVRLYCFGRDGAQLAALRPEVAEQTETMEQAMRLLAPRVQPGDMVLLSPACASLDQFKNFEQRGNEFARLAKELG
Description: as §1

[10] = biological target: T2, MurF (UniProt P11880)
T2 sequence (whole entry): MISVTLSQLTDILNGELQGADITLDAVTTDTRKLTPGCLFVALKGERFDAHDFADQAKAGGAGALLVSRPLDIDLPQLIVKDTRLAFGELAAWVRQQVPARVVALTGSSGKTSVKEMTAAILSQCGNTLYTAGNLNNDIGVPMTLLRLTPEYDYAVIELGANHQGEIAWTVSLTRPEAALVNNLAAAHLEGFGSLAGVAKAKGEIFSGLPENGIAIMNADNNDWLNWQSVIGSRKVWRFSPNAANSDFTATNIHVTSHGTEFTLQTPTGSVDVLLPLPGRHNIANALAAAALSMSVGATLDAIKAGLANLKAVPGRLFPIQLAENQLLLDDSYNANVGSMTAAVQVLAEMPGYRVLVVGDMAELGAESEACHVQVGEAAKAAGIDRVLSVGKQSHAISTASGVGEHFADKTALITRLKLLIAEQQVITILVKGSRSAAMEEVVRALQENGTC
Description: as §1

[11] = tested on: RNA polymerase
Description: as §1

Row | SMILES | relative enzymatic activity [1] | relative enzymatic activity [2] | relative enzymatic activity [3] | relative enzymatic activity [4] | relative enzymatic activity [5] | relative enzymatic activity [6] | relative enzymatic activity [7] | relative enzymatic activity [8] | relative enzymatic activity [9] | relative enzymatic activity [10] | relative enzymatic activity [11]
1 | NC(=O)NN=Cc1ccc([N+](=O)[O-])o1 | 0.958 ± 0.23 | 0.58 ± 0.06 | 1.11 ± 0.018 | 1.32 ± 0.48 | 0.739 ± 0.24 | 0.955 ± 0.085 | 0.897 ± 0.13 | 0.491 ± 0.15 | 0.559 ± 0.37 | 0.933 ± 0.28 | 0.8 ± 0.09
2 | CC[C@H]1OC(=O)[C@H](C)[C@@H](O[C@H]2C[C@@](C)(OC)[C@@H](O)[C@H](C)O2)[C@H](C)[C@@H](O[C@@H]2O[C@H](C)C[C@H](N(C)C)[C@H]2O)[C@](C)(O)C[C@@H](C)C(=O)[C@H](C)[C@@H](O)[C@]1(C)O | 0.598 ± 0.22 | 0.608 ± 0.21 | 0.92 ± 0.048 | 0.503 ± 0.71 | 0.838 ± 0.027 | 0.9665 ± 0.0044 | 0.961 ± 0.098 | 0.848 ± 0.071 | 0.584 ± 0.39 | 0.939 ± 0.22 | 0.863 ± 0.024
3 | CC[C@H](C)C[C@H](C)CCCCCCCCC(=O)N[C@H]1C[C@@H](O)[C@@H](NCCN)NC(=O)[C@@H]2[C@@H](O)CCN2C(=O)[C@H]([C@H](O)CCN)NC(=O)[C@H]([C@H](O)[C@@H](O)c2ccc(O)cc2)NC(=O)[C@@H]2C[C@@H](O)CN2C(=O)[C@H]([C@@H](C)O)NC1=O | 0.131 ± 0.067 | 0.0208 ± 0.022 | 0.699 ± 0.13 | 0.2437 ± 0.00079 | 0.766 ± 0.017 | 1.03 ± 0.013 | 1.09 ± 0.022 | 0.522 ± 0.47 | 0.706 ± 0.5 | 1.39 ± 0.62 | 0.408 ± 0.013
4 | CC[C@H]1OC(=O)[C@H](C)[C@@H](O[C@H]2C[C@@](C)(OC)[C@@H](O)[C@H](C)O2)[C@H](C)[C@@H](O[C@@H]2O[C@H](C)C[C@H](N(C)C)[C@H]2O)[C@](C)(OC)C[C@@H](C)C(=O)[C@H](C)[C@@H](O)[C@]1(C)O | 0.647 ± 0.56 | 0.732 ± 0.33 | 0.901 ± 0.15 | 1.15 ± 0.22 | 0.831 ± 0.025 | 1.03 ± 0.0049 | 0.97 ± 0.048 | 0.856 ± 0.12 | 0.58 ± 0.37 | 0.942 ± 0.24 | 0.862 ± 0.13
5 | CO/N=C(\C(=O)N[C@@H]1C(=O)N2C(C(=O)O)=C(CSC(=O)c3ccco3)CS[C@H]12)c1csc(N)n1 | 0.0013 ± 0.0018 | 0.049 ± 0.0096 | 0.817 ± 0.063 | 0.312 ± 0.026 | 0.533 ± 0.092 | 0.492 ± 0.17 | 0.778 ± 0.12 | 0.0403 ± 0.017 | 0.125 ± 0.094 | 0.82 ± 0.26 | 0.602 ± 0.68
6 | CC1(C)S[C@@H]2[C@H](NC(=O)[C@H](N)c3ccccc3)C(=O)N2[C@H]1C(=O)OCOC(=O)[C@@H]1N2C(=O)C[C@H]2S(=O)(=O)C1(C)C | 0.828 ± 0.25 | 0.472 ± 0.23 | 0.742 ± 0.024 | 0.512 ± 0.72 | 0.809 ± 0.025 | 0.994 ± 0.012 | 0.946 ± 0.046 | 0.6 ± 0.24 | 0.58 ± 0.38 | 1.11 ± 0.15 | 0.868 ± 0.042
7 | CC(C)[C@@H](CC[C@@H](C)[C@H]1CC[C@H]2[C@@H]3[C@H](O)C[C@H]4C[C@@H](NCCCNCCCCN)CC[C@]4(C)[C@H]3CC[C@]12C)OS(=O)(=O)O | 1.22 ± 0.062 | 0.08494 ± 0.00041 | 0.712 ± 0.095 | 0.0811 ± 0.015 | 0.432 ± 0.11 | 0.899 ± 0.069 | 0.231 ± 0.024 | 0.17 ± 0.006 | 0.6 ± 0.42 | 0.896 ± 0.23 | 0.14 ± 0.012
8 | COC1=C(N)C(=O)c2nc(-c3nc(C(=O)O)c(C)c(-c4ccc(OC)c(OC)c4O)c3N)ccc2C1=O | 0.611 ± 0.34 | 0.19 ± 0.014 | 0.732 ± 0.11 | 1.03 ± 0.48 | 0.602 ± 0.05 | 0.789 ± 0.23 | 0.6758 ± 0.0058 | 0.072 ± 0.019 | 0.596 ± 0.39 | 1 ± 0.23 | 0.291 ± 0.026
9 | O=C(O)c1cn(C2CC2)c2cc(N3CCC(O)(COc4ccc(N5C[C@H](CO)OC5=O)cc4F)CC3)c(F)cc2c1=O | 0.0421 ± 0.059 | 0.414 ± 0.095 | 0.9068 ± 0.0026 | 1.13 ± 0.22 | 0.851 ± 0.039 | 0.9967 ± 0.0077 | 0.905 ± 0.15 | 0.608 ± 0.25 | 0.583 ± 0.39 | 1.22 ± 0.022 | 0.8 ± 0.067
10 | CC1COc2c(C3(N)CC3)c(F)cc3c(=O)c(C(=O)O)cn1c23.CS(=O)(=O)O (centres undefined) | 0.0382 ± 0.054 | 0.57 ± 0.24 | 0.904 ± 0.083 | 0.511 ± 0.72 | 0.835 ± 0.011 | 0.898 ± 0.045 | 1.02 ± 0.16 | 0.879 ± 0.057 | 0.579 ± 0.4 | 1.07 ± 0.021 | 0.872 ± 0.013
11 | NC(=O)[C@@H]1C(=O)C[C@@H]2C[C@@H]3Cc4cccc(O)c4C(=O)[C@@H]3C(=O)[C@]2(O)C1=O | 1.02 ± 0.18 | 0.519 ± 0.062 | 0.963 ± 0.042 | 0.976 ± 0.11 | 0.822 ± 0.017 | 1.08 ± 0.021 | 0.796 ± 0.086 | 0.328 ± 0.11 | 0.62 ± 0.39 | 1.01 ± 0.2 | 0.715 ± 0.048
12 | O=C1OCCN1N=Cc1ccc([N+](=O)[O-])o1 | 1.13 ± 0.099 | 0.454 ± 0.088 | 1.02 ± 0.015 | 1.35 ± 0.37 | 0.747 ± 0.22 | 0.974 ± 0.017 | 1.01 ± 0.042 | 0.649 ± 0.12 | 0.565 ± 0.37 | 0.947 ± 0.16 | 0.941 ± 0.097
13 | CCCC[P+](CCCC)(CCCC)Cc1ccc(NC(=O)[C@H](Cc2ccc3ccccc3c2)N/C(=N/C2CCCCC2)NC2CCCCC2)cc1 | 0.00696 ± 0.0098 | 0.0186 ± 0.0015 | 1.08 ± 0.094 | 0.73 ± 0.026 | 0.595 ± 0.0097 | 0.134 ± 0.011 | 0.223 ± 0.023 | 0.0355 ± 0.0073 | 0.167 ± 0.12 | 0.108 ± 0.017 | 0.346 ± 0.01
14 | NC(=O)[C@@H]1CC[C@@H]2CN1C(=O)N2OS(=O)(=O)O | 0.771 ± 0.26 | 0.552 ± 0.18 | 0.834 ± 0.21 | 0.501 ± 0.71 | 0.803 ± 0.037 | 0.998 ± 0.01 | 0.947 ± 0.072 | 0.699 ± 0.17 | 0.604 ± 0.42 | 0.976 ± 0.22 | 0.809 ± 0.13
